Compounds with a hit are over-represented: about 9.3% of the library has one in this group of screens.
NPC1 promoter act: activators of NPC1 promoter | Huh7 NPC1 promoter luciferase reporter, 24 h | Potency, µM (top dose mostly 9.22 µM), inactives show at the top dose activation, actives largely listed as activators | 320,000 compounds, 2.4% hits | AID 485313; also: % of control where 0% means no effect; nearly all actives have a fitted effect of over 60% in size
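Luciferase expression driven by the NPC1 promoter was measured in stably transfected Huh7 cells after a 24 h compound incubation, using a luciferase reagent and a luminescence read.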
FLuc counter: inhibits or activates purified firefly luciferase, miR-21 counter-screen. P08659. purified FLuc, Km substrates, luminescence inhibition. Potency, µM (highest dose often 57.5 µM), without a hit: at the top dose activity change, negative = inhibition, hits mostly inhibitors. 360,000 compounds, 6.9% hits. AID 588342;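 also: plate controls were vehicle for no effect and reference inhibitor for full effect; nearly all actives have a fitted effect of over 55% in size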
Target sequence (P08659 whole entry, looked up): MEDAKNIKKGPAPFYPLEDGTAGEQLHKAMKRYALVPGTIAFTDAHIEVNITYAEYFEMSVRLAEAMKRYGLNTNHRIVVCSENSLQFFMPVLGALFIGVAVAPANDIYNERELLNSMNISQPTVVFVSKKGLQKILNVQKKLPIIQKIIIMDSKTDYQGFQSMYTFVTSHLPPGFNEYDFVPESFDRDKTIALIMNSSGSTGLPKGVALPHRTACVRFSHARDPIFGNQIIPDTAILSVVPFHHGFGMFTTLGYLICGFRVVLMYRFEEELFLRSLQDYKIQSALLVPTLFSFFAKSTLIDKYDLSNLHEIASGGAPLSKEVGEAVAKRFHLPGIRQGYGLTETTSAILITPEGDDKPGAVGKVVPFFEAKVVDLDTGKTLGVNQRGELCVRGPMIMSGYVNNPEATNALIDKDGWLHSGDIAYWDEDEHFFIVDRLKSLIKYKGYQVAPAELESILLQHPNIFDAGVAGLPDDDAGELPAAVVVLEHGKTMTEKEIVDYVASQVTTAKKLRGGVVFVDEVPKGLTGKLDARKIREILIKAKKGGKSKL
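Purified P. pyralis luciferase, 10 nM final, with Km-level 10 uM D-luciferin and 10 uM ATP in 50 mM Tris acetate pH 7.5, 10 mM Mg acetate, 0.01% Tween-20, 0.05% BSA; 6-point qHTS titration about 60 µM downward; luminescence read.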
Rab9 prom act: activators of Rab9 promoter; Potency, µM (series often up to 9.22 µM), for the others: at the highest dose activation, negative = inhibition, actives largely listed as activators; Huh7 Rab9 promoter-luciferase reporter, luminescence, 24 h; AID 485297; 320,000 compounds, 2.8% hits; also: % of control where 0% means no effect; nearly all actives have a fitted effect of over 60% in size
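Measured in stably transfected Huh7 cells bearing a Rab9 promoter–luciferase construct: 24 h compound treatment at 37 °C, followed by luminescence detection.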
ELG1 DNA repair: blocks ELG1-dependent DNA repair in HEK293T cells; HEK293T ELG1-luciferase reporter, luminescence, 16 h; DNA damage induced by 5-fluorouridine; Potency, µM (series often up to 46.1 µM), for the others: at the top dose activity change, negative = inhibition, actives largely listed as inhibitors; 330,000 compounds, 2.3% hits; AID 504467; also: % is scaled to controls: 0 for no effect and ±100 for the full control effect; nearly all actives have a fitted effect of over 55% in size
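HEK293T cells expressing luciferase-tagged ELG1 (2,000/well) received 5-Fluorouridine plus compound or DMSO for 16 hr at 37 °C. Luciferase was read by ONE-Glo luminescence after 30 min at room temperature.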
SMN2 splice enh: SMN2 splice variant enhancement; HEK293 SMN2-luciferase splicing reporter, luminescence, 30-36 h; Potency, µM (top dose mostly 46.1 µM), inactives show at the top dose activity change, positive = activation, usual class: activators; 210,000 compounds, 2.8% hits; AID 1458; also: % of control where 0% means no effect; nearly all actives have a fitted effect of over 55% in size
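HEK293 cells carry an SMN2 minigene-luciferase reporter in which exon 7 inclusion puts luciferase in frame. Cells were seeded at 2000 cells/well, attached for 10-12 hours, then exposed to compounds for 30-36 hours at 37C before ONE-Glo luminescence.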
ELG1 genotox: inducers of genotoxicity in HEK293T ELG1-luciferase cells; HEK293T ELG1-luciferase reporter, luminescence, 16 h; Potency, µM (doses to about 46 µM), for inactives: at the top dose activity change, positive = activation, hits mostly activators; 330,000 compounds, 1.3% hits; also: % of control where 0% means no effect; nearly all actives have a fitted effect of over 60% in size
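HEK293T cells expressing luciferase-tagged ELG1 were treated with compound or DMSO for 16 hr at 37°C. Luciferase activity was then read after 30 min with ONE-Glo at room temperature; rising signal flags genetic stress.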
* marks the source's active call; other numbers are inactive results; [ ] = dose if it differs, or a comment. Calls follow the shape of the dose curve; as a rule, active = well fitted curve in the direction sought with a large enough effect; inconclusive = small, poorly fitted or top-dose-only effect, or another doubt; inactive = no such curve, though single readings can be large; an effect the other way counts as inactive or inconclusive. Potency is read from the fitted curve at half-maximal effect.

How did Cc1nc2ccn(Cc3cccnc3)c(=O)c2cc1C(=O)Nc1ccc(OC(F)(F)F)cc1 do in these assays?
FLuc counter: 1.1%

How did NC(=O)c1ccsc1NC(=O)COC(=O)CNC(=O)c1ccc(F)cc1 do in these assays?
NPC1 promoter act: -9.6%; FLuc counter: -1.0%; Rab9 prom act: -3.0%; ELG1 DNA repair: 4.0%; ELG1 genotox: -0.7%

How did O=C(/C=C/Nc1ccc([N+](=O)[O-])cc1)c1ccc(Br)cc1 do in these assays?
NPC1 promoter act: 24.3%; FLuc counter: -2.8%; Rab9 prom act: inconclusive; ELG1 DNA repair: inconclusive; SMN2 splice enh: 23.0%; ELG1 genotox: inconclusive

How did COc1ccc(-c2c(C)c3ccc(OCC(C)=O)cc3oc2=O)cc1 do in these assays?
NPC1 promoter act: 2.82µM*; FLuc counter: 23.9µM*; Rab9 prom act: 2.24µM*; ELG1 DNA repair: inconclusive; SMN2 splice enh: inconclusive; ELG1 genotox: -5.7%

What do the screens show for `O=C(c1ccco1)N1CCN(c2nc3ccccc3c(=O)n2-c2ccccc2)CC1`?
NPC1 promoter act: 0.1%; FLuc counter: -1.5%; Rab9 prom act: -2.8%; ELG1 DNA repair: 20.6µM*; SMN2 splice enh: -14.9%; ELG1 genotox: -4.8%

Results for O=C(CSc1nnc(NC2CCCCC2)s1)Nc1ccc(N2CCOCC2)cc1 ?
NPC1 promoter act: 17.4%; FLuc counter: 13.5µM*; Rab9 prom act: 14.1%; ELG1 DNA repair: inconclusive; SMN2 splice enh: -12.5%; ELG1 genotox: 10.2%

What do the screens show for `Cc1ccc(CNC(=O)CCS(=O)(=O)c2ccc(Br)cc2)cc1`?
NPC1 promoter act: -24.0%; FLuc counter: 0.8%; Rab9 prom act: -5.3%; ELG1 DNA repair: -0.1%; SMN2 splice enh: -25.2%; ELG1 genotox: -12.8%

Results for Cc1c(C(=O)Nc2ccc(-c3nnc4n3CCCCC4)cc2)oc2c1ccc1ccccc12 ?
NPC1 promoter act: -7.8%; FLuc counter: inconclusive; Rab9 prom act: 0.8%; ELG1 DNA repair: 16.4µM*; SMN2 splice enh: -11.2%; ELG1 genotox: -15.2%

Results for NC(Cc1cnc[nH]1)C(=O)Nc1ccc2ccccc2c1 (stereo unspecified) ?
SMN2 splice enh: 12.6µM*

Results for CCCCNC(=O)C(=O)NCC1CCCN1S(=O)(=O)c1cccs1 (stereo unspecified) ?
NPC1 promoter act: 0.1%; FLuc counter: 1.3%; Rab9 prom act: -2.9%; ELG1 DNA repair: 13.1%; ELG1 genotox: -3.0%

How did c1ccc(Cc2nnc(-c3ccccc3)o2)cc1 do in these assays?
NPC1 promoter act: inconclusive; FLuc counter: 23.9µM*; Rab9 prom act: inconclusive; ELG1 DNA repair: inconclusive; SMN2 splice enh: inconclusive; ELG1 genotox: 3.26µM*

Results for C=CCOc1c(CNc2cccc(C(=O)O)c2)cccc1OC ?
NPC1 promoter act: inconclusive; FLuc counter: 15.1µM*; Rab9 prom act: inconclusive; ELG1 DNA repair: inconclusive; SMN2 splice enh: inconclusive; ELG1 genotox: inconclusive

What do the screens show for `Oc1cccc(Nc2cc(-c3ccccc3)ncn2)c1`?
FLuc counter: 16.9µM*

Results for O=C(N/N=C\c1ccncc1)c1ccccc1O ?
NPC1 promoter act: 12.7%; FLuc counter: 9.53µM*; Rab9 prom act: -1.5%; ELG1 DNA repair: inconclusive; SMN2 splice enh: 24.5%; ELG1 genotox: -4.8%

How did CCOc1ccc2c(c1)c(=O)c(C(=O)c1ccc(CC)cc1)cn2CC(=O)Nc1ccccc1C do in these assays?
FLuc counter: -0.4%; SMN2 splice enh: 1.7%

What do the screens show for `C/C(=N\NC(=O)COc1ccc(C)cc1C(C)C)c1cc2ccccc2o1`?
NPC1 promoter act: 19.3%; FLuc counter: 3.38µM*; Rab9 prom act: 10.7%; ELG1 DNA repair: inconclusive; SMN2 splice enh: 12.6µM*; ELG1 genotox: 1.8%

Results for O=C1CCCC/C1=C/Nc1cccc(C(F)(F)F)c1 ?
NPC1 promoter act: -3.1%; FLuc counter: inconclusive; Rab9 prom act: 3.9%[1.84 µM]; ELG1 DNA repair: inconclusive; SMN2 splice enh: -5.9%; ELG1 genotox: 18.7%

What do the screens show for `CCOC(=O)Cc1csc(NC(=O)c2ccc(Br)cc2)n1`?
NPC1 promoter act: 1.0%; FLuc counter: 21.3µM*; Rab9 prom act: -0.3%; ELG1 DNA repair: -19.1%; ELG1 genotox: -2.9%

Results for Cc1ccc(-c2cn3nc(N4CCC(C(=O)Nc5ccccc5C)CC4)sc3n2)cc1 ?
FLuc counter: 1.9%

What do the screens show for `COc1ccc(S(N)(=O)=O)cc1C(=O)OCCCOC(=O)c1cc(S(N)(=O)=O)ccc1OC`?
NPC1 promoter act: -14.6%; FLuc counter: -1.7%; Rab9 prom act: -16.4%; ELG1 DNA repair: -5.9%; ELG1 genotox: 7.3µM*

How did O=C(/C=N/NC(=O)c1ccc(Cl)cc1Cl)c1ccccc1 do in these assays?
NPC1 promoter act: 21.1%; FLuc counter: 2.69µM*; Rab9 prom act: inconclusive; ELG1 DNA repair: 7.0%; ELG1 genotox: 11.8%

Results for Cc1ccc(S(=O)(=O)NCCS(=O)(=O)N2CCN(c3ccc(F)cc3)CC2)cc1 ?
NPC1 promoter act: -5.6%; FLuc counter: 0.4%; Rab9 prom act: -4.7%; ELG1 DNA repair: 0.2%; ELG1 genotox: -5.4%

What do the screens show for `COc1cc(NC(=O)Cn2cnc(S(=O)(=O)N3CCCC3)c2)cc(OC)c1OC`?
NPC1 promoter act: -0.6%; FLuc counter: -0.9%; Rab9 prom act: -3.9%; ELG1 DNA repair: 10.6%; ELG1 genotox: 2.7%

What do the screens show for `CC1CCCCN1CCCNC(=O)c1cc(Sc2cccc(Cl)c2)nc2ccccc12` (stereo unspecified)?
FLuc counter: -0.9%

What do the screens show for `CC(=O)c1cccc(NC(=O)C(OC(=O)/C=C/c2ccc3c(c2)OCO3)c2ccccc2)c1` (stereo unspecified)?
NPC1 promoter act: 7.1%; FLuc counter: 13.5µM*; Rab9 prom act: 1.0%; ELG1 DNA repair: inconclusive; SMN2 splice enh: 0.3%; ELG1 genotox: 27.4%

How did Cc1[nH]c2ccccc2c1/C=N/NC(N)=S do in these assays?
NPC1 promoter act: 2.1%; FLuc counter: inconclusive; Rab9 prom act: -1.1%; ELG1 DNA repair: 1.4%; ELG1 genotox: 3.6%

How did O=C(Nc1ccc(Br)cc1)c1cc2ccccn2n1 do in these assays?
NPC1 promoter act: 0.562µM*; FLuc counter: 0.953µM*; Rab9 prom act: 0.316µM*; ELG1 DNA repair: inconclusive; ELG1 genotox: inconclusive

How did CN(CC(=O)Nc1ccc(F)cc1)c1ccc(S(=O)(=O)N2CCCC2)cn1 do in these assays?
NPC1 promoter act: -1.5%; FLuc counter: -2.3%; Rab9 prom act: -2.0%; ELG1 DNA repair: 0.0%; SMN2 splice enh: -11.2%; ELG1 genotox: -7.1%

High-throughput results (PubChem BioAssay)
